Screens deposited in PubChem by National Center for Advancing Translational Sciences (NCATS).
HCV inhibitor: blocks hepatitis C virus; Huh7.5.1 HCVcc-Cre infection, luciferase reporter, 44 h; 340,000 compounds, 3.4% hits; Potency, µM (series often up to 41.8 µM), for inactives: at the top dose activity change, negative = inhibition, actives largely listed as inhibitors; AID 651820; further: potency means the concentration at half of the fitted maximal effect
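Reporter virus HCVcc-Cre (~0.5 moi) infects cells exposed to compound; seeding density 1,000 cells/well with 4 h settling beforehand. Luminescence, 15 sec read, taken 44 h post-infection following a 15 min RT substrate incubation.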
Giardia FBPA inh: inhibitors of Giardia lamblia fructose-1,6-bisphosphate aldolase. 290,000 compounds, 0.71% hits. Potency, µM (titrated, usually from 59.6 µM), without a hit: top-dose activity, negative = inhibition, most hits filed as inhibitors. AID 2451. purified Giardia FBPA. A8B2U2; further: potency means the concentration at half of the fitted maximal effect; nearly all actives have a fitted effect of over 55% in size
Target sequence (A8B2U2 whole entry, looked up): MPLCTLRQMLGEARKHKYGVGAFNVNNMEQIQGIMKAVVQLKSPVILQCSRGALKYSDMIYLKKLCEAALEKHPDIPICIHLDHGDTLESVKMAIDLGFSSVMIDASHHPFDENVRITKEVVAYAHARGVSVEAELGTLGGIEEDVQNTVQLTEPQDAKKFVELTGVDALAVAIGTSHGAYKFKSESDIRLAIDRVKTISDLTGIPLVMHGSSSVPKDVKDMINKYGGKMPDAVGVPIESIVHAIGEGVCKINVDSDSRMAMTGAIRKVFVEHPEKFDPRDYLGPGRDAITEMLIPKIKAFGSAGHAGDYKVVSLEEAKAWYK
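Giardia FBPA (40 nM reagent) was preincubated 10 min at RT with compound (up to 57.5 uM final), then substrate plus GAPDH/TPI/NAD/arsenate coupling system with diaphorase/resazurin was added; resorufin fluorescence (525/598 nm) was read after 20 min.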
LASV entry inh: blocks Lassa virus binding to or entry into cells | Lassa virus pseudotype entry inhibition, cell reporter | Potency, µM (series often up to 37.9 µM), inactives show at the highest dose activity change, negative = inhibition, usual class: inhibitors | 300,000 compounds, 1.2% hits; calls by dose curve; tested in HEK293 cells; further: potency means the concentration at half of the fitted maximal effect; nearly all actives have a fitted effect of over 50% in size
HCMV antiviral: human cytomegalovirus inhibition. activity change, negative = inhibition, % at 57.5 µM. 410,000 compounds, 4.5% hits. HFF cells, HCMV-luciferase reporter, 72 h; active compounds read low; in the data active means activity change below about -60%; inconclusive means no clear call, values can overlap the other calls; inactive means above about -39%
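Cell-based, HFFs, 1000 cells/well, 16 h 37C; cpds in DMSO + HCMV-luc, MOI 1 PFU/cell; 72 h 37C; OneGlo luminescence after 5 min RT; norm. to buffer vs Salinomycin 10uM.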
MARV entry inh: inhibitors of Marburg virus binding or cell entry; AID 540276; Marburg virus pseudotyped entry inhibition, cell reporter; Potency, µM (titrated, usually from 37.8 µM), for the others: top-dose activity change, negative = inhibition, actives largely listed as inhibitors; 300,000 compounds, 1.8% hits; calls by dose curve; tested in HEK293 cells; further: potency means the concentration at half of the fitted maximal effect
FMDV antiviral: foot and mouth disease virus antiviral activity | FMDV antiviral cell-based qHTS | Potency, µM (top dose mostly 57.9 µM), for the others: at the highest dose activity change, negative = inhibition, usual class: inhibitors | 410,000 compounds, 1.2% hits | AID 1159524; calls by dose curve; tested in HEK293T cells; further: read-out not given here; potency means the concentration at half of the fitted maximal effect; nearly all actives have a fitted effect of over 45% in size
* marks the source's active call; other numbers are inactive results; ? = inconclusive; . = no result given; ! = not confirmed by another sample; [ ] = another dose, or the depositor's remark. Rows were chosen to be rich in hits. Some 8.3% of all compounds tested hit in one or more screens of this group. Unless noted, the call rests on the fitted dose curve; in most records, active means well fitted curve in the direction sought with a large enough effect; inconclusive means small, poorly fitted or top-dose-only effect, or another doubt; inactive means no such curve, though single readings can be large; an effect the other way counts as inactive or inconclusive. On the % scale 0 is the no-effect control and ±100 the full control effect.

SMILES | HCV inhibitor | Giardia FBPA inh | LASV entry inh | HCMV antiviral | MARV entry inh | FMDV antiviral
COc1cc(CNCCSc2nnnn2C)cc(Br)c1OCc1ccc(F)cc1 | 10µM* | -16% | -12% | -6 | ? | ?
Cc1ccccc1CN1C(=O)c2ccccc2Sc2ccc(C(=O)NCc3cccs3)cc21 | . | . | ? | ? | . | -12%
COc1ccc(S(=O)(=O)N2CCCCC2)cc1NC(=O)Cc1sc(C)nc1-c1ccc(F)cc1 | ? | . | ? | -65* | ? | -16%
Cc1ccc(CCNC(=O)CCCn2c(=O)c3cccn3c3ccc(F)cc32)cc1 | . | . | 19%[46.1 µM] | -22 | . | -9%
COc1cccc(CNC(=O)c2c(OC)cc(=O)n3c2CCN(C(=O)c2ccoc2C)CC3)c1 | . | . | . | . | . | -4%
CCNC(=O)[C@H]1O[C@@H](n2cnc3c(N)ncnc32)[C@H](O)[C@H]1O | . | 0% | . | . | ? | .
CCCCCc1ccc(S(=O)(=O)NCCc2ccncc2)cc1 | 10µM* | 11% | 2% | ? | -20% | 29%
CCN1C(=O)/C(=C\c2nc3ccccc3c(=O)n2CC)c2ccccc21 | 1% | 0% | -24% | -94* | ? | 25µM*
Cc1cccc(NC(=O)c2nc[nH]c2C(=O)NCc2ccccc2)c1 | ? | . | . | -61* | . | -12%
O=C(Nc1ccc(Br)cc1)c1cccc(S(=O)(=O)Nc2ccc(Br)cc2)c1 | . | -7% | . | . | . | .
CCOC(=O)c1cc(C)n(CC2CCC(C(=O)Nc3ccc(OCC)cc3)CC2)c1C (stereo unspecified) | . | . | 8%[46.1 µM] | -61* | . | -28%
COc1cc(CNc2ccc3[nH]c(=O)[nH]c3c2)ccc1OCc1cccc(C)c1 | 6.3µM* | 5% | ? | -66* | -20% | -16%
COc1cccc(-c2nccc(N(C)Cc3ccco3)n2)c1 | . | -8% | . | . | . | 3%
COC(=O)CCCn1c(C)cc(C(=O)CCl)c1C | ? | -1% | ? | 15 | ? | 28µM*
COc1ccc(CNCCC(c2ccc(C)cc2)c2ccco2)cc1 (stereo unspecified) | . | . | -20%[46.1 µM] | -78* | 28µM* | -7%
CCOc1ccc(N(C)S(=O)(=O)c2ccc(C)c(C(=O)NCc3cccs3)c2)cc1 | 14µM* | . | . | -1 | . | -6%
O=C(c1cccc(F)c1)N1CCC[C@@]2(CCN(Cc3nccs3)C2)C1 | . | 0% | . | . | . | -15%
C/C(=N/NC(=O)CSc1nc2ccccc2n1C)c1ccncc1 | 11% | -5% | 17%[46.1 µM] | -101* | 3%[46.1 µM] | -28%
Cc1ccc(-c2nnc(Nc3ccc(F)cc3)c3ccccc23)cc1S(=O)(=O)N1CCN(C)CC1 | . | . | ? | -102* | -23%[46.1 µM] | -20%
Cc1ccccc1Nc1c(-c2cccnc2)nc2cccc(C)n12 | ? | 5% | -2%[46.1 µM] | -62*! | -33%[46.1 µM] | ?
COc1ccccc1Nc1c2c(nc3ccc(N)cc13)CCCC2 | ? | -6% | . | -31 | . | -19%
COC(=O)c1cc(NC(=O)c2oc(=O)c3ccccc3c2-c2ccccc2)cc(C(=O)OC)c1 | . | . | 5%[46.1 µM] | 22 | 0%[46.1 µM] | -8%
Cc1ccc(NC(=O)C2CCCN(C(=O)c3ccc(Cl)cc3)C2)cc1S(=O)(=O)N1CCOCC1 (stereo unspecified) | 4µM* | -1% | ? | -72* | ? | ?
Cc1ccc2cc(C3C(C#N)=C(N)Oc4c3ccc3cccnc43)c(=O)[nH]c2c1 (stereo unspecified) | 11µM* | ? | ? | -103* | ? | -17%
O=C(O)CSCC(=O)Nc1ccc(C2CCCCC2)cc1 | 15% | 1% | ? | -92* | ? | 1.1µM*
COc1ccccc1C(=O)N1CCOc2ccc(C(C)(O)CCn3cccn3)cc2C1 (stereo unspecified) | . | . | . | . | . | -1%
CCC12C(=O)C(CC)(C(c3ccccc3)=C1c1ccccc1)[C@@H]1C(=O)N(c3ccccc3)C(=O)C12 (stereo partly specified) | 14µM* | 1% | -2% | -61* | ? | -25%
